40 compounds from PubChem BioAssay (Tox21) can be followed below.

Results filed as inconclusive are left out. A number with no mark means an inactive call. Active and inactive are the calls of the source. Calls come from the whole dose curve.
% is set by controls: 0 for no effect and ±100 for the full control effect; potency is the fitted concentration of half-maximal effect.

The assay is described as follows: cAMP Responsive Elements (CRE) small molecule agonists, cell-based qHTS assay (AID 1963590). Particulars: CRE-bla HEK293T, beta-lactamase FRET ratio, 3 h; series mostly up to 92.4 µM; activation: at the top concentration. From the text: U.S. Tox21 Program National Center for Advancing Translational Sciences [NCATS] Division of Preclinical Innovation [DPI] U.S. Environmental Protection Agency [EPA] National Institutes of Environmental Health Sciences [NIEHS] National Toxicology Program [NTP] U.S. Food and Drug Administration [FDA] Tox21 Assay Overview: CREB (cyclic-AMP Responsive Element Binding Protein) is a cellular transcription factor. It binds to certain DNA sequences called cAMP Responsive Elements (CRE) and regulates the transcription of the genes. […] This cell line can be used to find agonists/antagonists of the cyclic AMP signaling pathway. The activation of the report gene under culture conditions can be detected by fluorescence intensity. This cell line has been used to screen the Tox21 10K compound library to identify agonists that induce oxidative stress.
Tox21 Assay Protocol Summary: CRE-bla Hek 293T cells were suspended in assay medium (DMEM containing 10% dialyzed FBS, 0.1 mM NEAA, 1 mM sodium pyruvate and 25 mM HEPES) and dispensed at 2,000 cells/5 uL /well into 1536-well black wall/clear bottom plates using a Multidrop Combi (ThermoFisher Scientific, Waltham, MA) dispenser. After the assay plates were incubated at 37 C/5% CO2 for 18 hrs, 23 nL of compounds dissolved in DMSO, positive controls or DMSO only was transferred to the assay plate by a pintool workstation (Kalypsys, San Diego, CA). After the plates were incubated at 37 C/5% CO2 for 3 hrs, 1 uL of LiveBLAzer B/G FRET substrate (Invitrogen, Carlsbad, CA) was added to each well using Bioraptr Flying Reagent Dispenser (FRD, Aurora Discovery, San Diego, CA). The plates were incubated at room temperature for 2 h.
Take `CCCCCCCCCCCCCCCC(=O)OC/C=C(C)/C=C/C=C(C)/C=C/C1=C(C)CCCC1(C)C`: the “activation” value was -2.48%.

Turning to `CC(CCO)CCCC(C)(C)O` (stereo not given), the “activation” value was -2.1%.

`O=C(Nc1ccc2c(c1)Cc1ccccc1-2)C(F)(F)F`: the “activation” value is -0.639%.

For `Cc1c(C(=O)O)c(O)cc2c1C(=O)c1c(O)c([C@@H]3O[C@H](CO)[C@@H](O)[C@H](O)[C@H]3O)c(O)c(O)c1C2=O`, the Potency result is “inactive”.

As to `COc1ccnc(CS(=O)c2nc3ccc(OC(F)F)cc3[nH]2)c1OC` (stereo not given), the “activation” value is -1.71% [at 42.5 µM].

Take `c1cc(CCCc2ccncc2)ccn1`: the “activation” value is -1.76%.

In the case of `CSc1ccc(C=O)cc1`, the “activation” value was 0.778%.

Regarding `COc1ccc(N=Nc2cc(C)c(N=Nc3ccc(S(=O)(=O)O)cc3)cc2OC)cc1`, the “activation” value was 3.94%.

For `CC(=O)OCC(=O)[C@@]1(O)[C@H](OC(C)=O)C[C@H]2[C@@H]3CCC4=CC(=O)C=C[C@]4(C)[C@@]3(F)[C@@H](O)C[C@@]21C`, the “activation” value is 0.462% [at 42.5 µM].

On to `CCCCCCCCCCO[C@@H]1O[C@H](CO)[C@@H](O)[C@H](O)[C@H]1O`, for which the “activation” value was 10.4%.

`OCCN1CCOCC1`: the “activation” value is 1.02%.

In the case of `Cc1coc2ccccc2c1=O`, the “activation” value was -0.681% [at 42.5 µM].

As for `O=C(NO)C1(NS(=O)(=O)c2ccc(Oc3ccc(F)cc3)cc2)CCOCC1`, the “activation” value is 0.355%.

Take `c1ccc(Sc2ccccc2)cc1`: the “activation” value is 2.46%.

For the compound `CC(CSC(=O)c1ccccc1)C(=O)N1C[C@@H](Sc2ccccc2)C[C@H]1C(=O)O` (stereo not given in full), the activation was -1.82% [at 19 µM].

With `COc1cc(-c2ccc(=O)[nH]n2)ccc1OC(F)F`, the Potency is 13.3 µM (active).

For the compound `CCCCCCCCCCCCCCCS(=O)(=O)Oc1ccccc1`, the “activation” value is 0.105% [at 42.5 µM].

As for `CC(=O)OC(C)OC(C)=O`, the “activation” value is 1.09%.

As for `CCCCc1cc2ccccc2c(OCCN(C)C)n1`, the “activation” value was 3.09% [at 42.5 µM].

As for `CC(=O)NNC(C)=O`, the “activation” value is -1.1%.

Take `O=C1NCC2(CCN(CCc3ccccc3)CC2)O1`: the “activation” value is -0.909% [at 42.5 µM].

As for `Nc1ccn(C2CO[C@H](CO)O2)c(=O)n1` (stereo not given in full), the “activation” value was 5.45% [at 42.5 µM].

`CC(=O)OCC(CCn1cnc2cnc(N)nc21)COC(C)=O`: the “activation” value was -2.05% [at 42.5 µM].

As to `CCC(C)(CCC(C)C)C(=O)O` (stereo not given), the “activation” value was -0.198%.

On to `Cc1ccccc1N=C(N)Nc1ccccc1C`, for which the “activation” value is -2.42%.

Consider `CC(C)NC(=O)c1ccc(C=O)cc1`, for which the “activation” value was -2.05% [at 42.5 µM].

With `CCOC(=O)C1=C[C@]2(CC)CCCN3CCc4c(n1c1ccccc41)[C@@H]32`, the “activation” value is 10.3% [at 42.5 µM].

Take `CC1CCC(CO)CC1` (stereo not given): the “activation” value is -0.837%.

Turning to `COC=O`, the activation was -0.656% [at 8.39 µM].

For the compound `CCc1ccc(C)cc1`, the “activation” value is 0.187%.

Take `CCCCCCCCS(=O)(=O)O`: the “activation” value was 0.0511%.

Take `CCN(Cc1cccc(S(=O)(=O)O)c1)c1ccc(C(=C2C=CC(=[N+](CC)Cc3cccc(S(=O)(=O)O)c3)C=C2)c2ccccc2S(=O)(=O)[O-])cc1`: the “activation” value was -0.781% [at 42.5 µM].

With `CC(=O)[C@]1(O)Cc2c(O)c3c(c(O)c2[C@@H](O[C@H]2C[C@H](N)[C@H](O)[C@H](C)O2)C1)C(=O)c1ccccc1C3=O`, the “activation” value was -4.24% [at 42.5 µM].

As for `CCCCCOC(=O)COc1cc(N2C(=O)C3=C(CCCC3)C2=O)c(F)cc1Cl`, the “activation” value was 5.68%.

As to `Nc1cc(N)cc(C(=O)O)c1`, the “activation” value was 0.231%.

`COC(=O)CC(=O)C(C)(C)C`: the “activation” value is -0.801%.

As for `O=C1CCCN1C1CCCCC1`, the “activation” value is 0.588%.

For the compound `CCCCCOC(=O)Nc1nc(=O)n([C@@H]2O[C@H](C)[C@@H](O)[C@H]2O)cc1F`, the “activation” value is -0.0159% [at 42.5 µM].

As to `Clc1ccc(C(Cn2ccnc2)OCc2ccsc2Cl)c(Cl)c1` (stereo not given), the “activation” value is 4.14% [at 42.5 µM].

As for `CCCCCCCCCCCC(=O)[O][Sn]([CH2]CCC)([CH2]CCC)[O]C(=O)CCCCCCCCCCC`, the “activation” value was -2.68% [at 42.5 µM].
